In the supplement of paper PMC11417369:
± gives the standard deviation of the averaged measurements. The full ranking holds about 25,000 sequences; the median of “ln(normalized median fluorescence intensity)” is about 10, and the highest 2% start at about 12. The full list was thinned out, with the highest values kept by preference.

Test system: PfAP2-G AP2 domain (GST-tagged)
Assay: gcPBM binding intensity (ln(normalized median fluorescence intensity)); higher = stronger DNA binding
Method in brief: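 Probes on an Agilent 4 × 180k array were primer-extended, double-stranded and 36 bp long, taken from intergenic genomic regions, with negative controls added. GST-tagged P. falciparum DNA-binding domains from E. coli, about 25 μg on average, were applied to the array for 1 h in 1× PBS containing 1% milk, 0.2 mg/ml BSA, 0.5% salmon testes DNA and 0.03% Triton X-100. Binding intensity, obtained after Alexa488 anti-GST antibody detection and a 488 nm scan, is the highest Masliner-normalised natural-log median intensity across replicate spots of either probe orientation.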

Sequence	gcPBM binding intensity (ln)
AATAAATATATTAAAAGTACACAAATATTATTTAAT [XGTACX_site2482]	11.4 ± 0.76
AATAAATTTAGACACACACACACATATAAATAAATA [CACACA_site6531]	10.1 ± 0.13
TTTTTGTTTTTTTTGTGTACTTATCAAATATATATA [XGTACX_site7273]	11.6 ± 0.83
ATTATGTTAAAAAGGCGTACATGTTATAAGGTCCTA [XGTACX_site344]	11.7 ± 1.2
AAAATTTCTTTTTTTTGTACATATATAATAATATAT [XGTACX_site7107]	10.9 ± 0.62
AATTTATTAGATAGATGTACATTTTAATAAAAGTAG [XGTACX_site6819]	11.1 ± 0.67
TATATATATTTATACACACAAACATAATACTACTTA [CACACA_site2022]	10.3 ± 0.22
TATATATTTTGTGTCTGTACACATATTATTAATTCC [XGTACX_site7507]	11.4 ± 1
TATATATACATATACACACACACACCGATATATATA [CACACA_site8706]	10.1 ± 0.26
TTTTATTATTAAACATGTACCCATATTATTGTTATG [XGTACX_site5563]	11.2 ± 0.56
ATTTTTTTTTTTTTTTTTTATATGCTCTCCATGAGA [CACACA_negctrl_site1225]	9.7 ± 0.2
AAAAAAAAAAAAAAAAGTACATATATTATATATATA [XGTACX_site2983]	11.3 ± 0.93
AGATAAAAAAAGTACACACACACATATATATATATA [CACACA_site3072]	11.6 ± 0.93
TTTGACAAATTATTGTGTACACAATATTATTATATA [XGTACX_site8320]	11.7 ± 1
AAAAAAAAAAAAACAAGTACAAAGGATAGAAAAAAA [XGTACX_site4133]	11.2 ± 0.71
CCCCCCGTGTTATATACACACATAATCAAATAAAAT [CACACA_site4111]	11.8 ± 0.99
TCAATATAAATTAGTTGTACAGTTTTTTTTAATTAT [XGTACX_site6358]	11.5 ± 0.92
ATAAATAAATAAAAGCGTACATATATATAAAATATA [XGTACX_site8107]	11.6 ± 0.88
AAAAATTTATTTAAAAGTACATAAAATAAAGGTGGA [XGTACX_site7591]	11.4 ± 0.69
TTTTGTTGAAAAGTAAGATATTCCAACATGTTTTTA [CACACA_negctrl_site391]	9.88 ± 0.014
TCTTCATTTTTATGTGCATGTAAAATTTTTTTTTTT [TGCATGCA_site963]	10.2 ± 0.19
CTATCATATTTATGCACACAAAAATAATTAATTCGT [CACACA_site2614]	10.2 ± 0.23
TGTCTGTGCGGGTGTACACATTTCATATTACCCAAT [CACACA_site5593]	11.8 ± 0.98

Sequence	gcPBM binding intensity (ln)
AATATATATGAAAAAAGTACTCAAGGAATAAAAAAA [XGTACX_site7720]	11.3 ± 0.67
TATAATATAAAAATGAGTACATAGATAATAATATTT [XGTACX_site2376]	11.3 ± 0.74
TACATAAACATTTATACACACATTATATATACATAT [CACACA_site8028]	10.12 ± 0.064
CAGTTATTTTAATGTGGTACACAATTTTAAAATTAT [XGTACX_site8571]	11.5 ± 0.93
ATTTTGATAACCGTACGTACATATATATATATATAT [XGTACX_site6605]	11.8 ± 0.85
TTTTTTTTTTTTTTTGCATGCAGGTTTTTACCCCTT [TGCATGCA_site381]	9.84 ± 0.51
AAGTCAATTTTTTTTTTTTTTTTTTAACTTATTAAT [TGCATGCA_negctrl_site14]	9.605 ± 0.078
TTATTTTTAACGTACGCACACATATAAATATATTTA [CACACA_site1976]	11.5 ± 0.97
AATGGAAATTTTTCTTGTACACATATATGACATGTT [XGTACX_site1691]	11.3 ± 0.86
TTTCGTAAACAAATTTGTACGTACAAATTTATAAAT [XGTACX_site8175]	11.7 ± 1.1
GAAATGTGTAGACACGCACACACAAAAAAATATATA [CACACA_site2912]	10.2 ± 0.34
TCTATAAAGGAATATACACACATATATATATATATA [CACACA_site410]	9.9 ± 0.32
AAGAAAAATTTAAACTGTACTTGTTTTCCAATGAAC [XGTACX_site4443]	11.4 ± 1
TATATTTATATAATATGTACATATTTTTTAATATTT [XGTACX_site3834]	11.2 ± 0.72
AAAAAAAAATAAAAAAGTACAGGTAAATATATATAT [XGTACX_site5812]	11.5 ± 1.2
TATTTAAATTAATATTGTACATATATTTATAATATA [XGTACX_site6109]	11.1 ± 0.71
TTGCCCATTTCATTAACACACAAATGTTTATATTCT [CACACA_site4569]	10.17 ± 0.071
TGACTTTGTTGAATTTGTCCTCTTAACTCATAATAT [GTGCAC_negctrl_site217]	10.6 ± 0.48
AGAAATTAATCGAGGTGTACGTACATCCAAATATAT [XGTACX_site7650]	11.8 ± 1.2
ACAAAAATGAGATGGTGTACGCACAAATAAATAATA [XGTACX_site5221]	11.7 ± 0.79
ATGTTCTTTAAAACCACACACCCCCCAACCCCCCTC [CACACA_site2373]	11.7 ± 1
AAGGAAATATAATATACACACATAAGTGTACTTCTA [CACACA_site6079]	11.7 ± 1.1
TATATAATATTACGTTGTACACTTTAATCTCCCTTC [XGTACX_site5577]	11.1 ± 0.7

Sequence	gcPBM binding intensity (ln)
ATACACACTTAAAAAAGTACTTAACTACATGAATTG [XGTACX_site1203]	11.1 ± 0.59
TATATATATTATATATGTACATATATTTTTTTTTTT [XGTACX_site127]	11.2 ± 0.81
TTATAATTTTTCTATTGTACATTTAATAATATATAT [XGTACX_site7326]	10.9 ± 0.47
CAAACCTATATACAAACATGCAATCCACATATTGGT [TGCATGCA_site756]	9.99 ± 0.13
GTATAAAAAAATAAAAGTACAAAAAAAAAAGACTGA [XGTACX_site186]	11.4 ± 0.77
TTATATATTTTATTATTTATAATCTTTTTTTTATTT [CACACA_negctrl_site112]	9.585 ± 0.049
CAAATAAAAATAAGGAGTACAATTAAAAAAGGAAGG [XGTACX_site4366]	11.6 ± 0.91
TATATATATCTGTACACACACACATATAAATAAATA [CACACA_site4405]	11.4 ± 1
CACAAACACCCAAACACACACACACCGACATACATA [CACACA_site4410]	10.2 ± 0.27
AATATGTAATAGTGTACACATATATCTGTATTTATG [CACACA_site4252]	11.6 ± 0.91
AACACTACATAAAACTGTACAATAGTATTTTATTAT [XGTACX_site996]	10.9 ± 0.49
TAATAATAAATAAAATGTACATATGAACAAATAAGT [XGTACX_site6710]	11.3 ± 0.61
TTATAGTAATAATAATGTACATTTATACACATATAT [XGTACX_site1965]	10.9 ± 0.47
AATTATAATAATAATAGTACATAAGTATATAAATAA [XGTACX_site2400]	11 ± 0.62
TTTTAATGTACCAGTGTGCACCTTGCGTACATATTA [GTGCAC_site9957]	11.6 ± 0.97
ATAAATGAAAAAAAGCGTACATATAAAAAAATATAT [XGTACX_site5063]	11.6 ± 1
ATAAATACATATAAAAGTACACACACACACATATAT [XGTACX_site1744]	11.5 ± 0.93
ATATATATTTTATATTGTACTTATTATTTTTAGGGC [XGTACX_site723]	11.4 ± 0.81
TAAATTATATTATGCACACTTAAAAATATATTTAAC [CACACA_site3512]	10.07 ± 0.085
CAAATGGTAAATGAAAGTACAAATTGTTTTGATTAA [XGTACX_site1536]	10.8 ± 0.4
TTTTTTTTTATAAGGTGTACGTAAAATGTGTAGGTC [XGTACX_site3585]	11.6 ± 0.82
TATATAAATATATATGTACACACATATACATGTTGA [CACACA_site9022]	11.3 ± 0.92
ATGTAGGTTAATTATTGTACGTAGGGGGTGTATATT [XGTACX_site3973]	11.8 ± 1.2

Sequence	gcPBM binding intensity (ln)
TTAATGAAATATTATACACACAAAAAAATAATTTTA [CACACA_site4231]	9.915 ± 0.092
AAAAAAAAATATATATATATATATATAAATAAATTT [CACACA_negctrl_site519]	9.315 ± 0.007
AAAAAAAAAAAAAAGAGTACACAGACGTTCAAAGGT [XGTACX_site7566]	11.7 ± 0.77
TGTAGAGCGCAAAGTAGTACTACAAATTATGGAGGG [XGTACX_site3022]	11.8 ± 1
TATATAAAGCATTGTAGTACTACCAATATTTTTTTT [XGTACX_site3523]	11.6 ± 1
ATATATATATATTTATGTACATATACATAATGTATA [XGTACX_site6387]	11.2 ± 0.76
TATATTGCAAAAAGTACACACATAAATAAATACATA [CACACA_site6589]	11.6 ± 1.1
TCCTTACCTATTAAAGCATGCTCGAATATATATTTT [TGCATGCA_site53]	9.81 ± 0.18
TTGTGTACATATTAAGTGCATATATATATATATATA	11.7 ± 1.2
ATATTGTAAGTAAACACACACACATATATATGTATA [CACACA_site8124]	9.955 ± 0.035
TGTGTCAAATAATTAATGTCATATATATTTTGTATA [CACACA_negctrl_site1479]	9.675 ± 0.078
ATTATATATACATATACACACATACGTACATACATA [CACACA_site9194]	11.5 ± 0.93
AAGGAGCCTATGAACACACACATGTACAGATATTAA [CACACA_site6107]	11.1 ± 0.52
TTTTGTTACGGCAAGGAAGTTAAGCATAAATGAATG [GTGCAC_negctrl_site173]	10.1 ± 0.16
ATAAAGAAAAGGAACACACAAATATGTAAATATGTA [CACACA_site6356]	10.06 ± 0.085
AGTATAAAATAAATGTGTACACAAGAAAATATGTTA [XGTACX_site8381]	11.8 ± 0.93
TGTGTATAAAAAAAGTGTACACAAAGTAAGACTTTA [XGTACX_site3759]	11.7 ± 0.86
AATTTTATTTAAAGTGCATGTAAAATTAAAACTTTT [TGCATGCA_site989]	10 ± 0.057
TTTATTTTGTAGTGTACACATATATATATATATATA [CACACA_site5843]	11.7 ± 0.96
CATGTGCATATTAAATGTACATATATACATATATAC [XGTACX_site857]	10.9 ± 0.58
